# From PubChem BioAssay (NCATS)
# Inconclusive results are not listed. The source made the active and inactive calls. Unless noted, calls come from the whole dose curve; as a rule, active = well fitted cell-killing curve with a large enough effect; inconclusive = small, poorly fitted or top-dose-only effect, or effect the other way; inactive = no such curve, though single readings can be large or run the other way.
# How the values were obtained:
# [1] = Quantitative High-Throughput drug screen in 47 multiple myeloma cell lines against the NCATS MIPE library collection: KMS28PE_JCRB cell viability assay (AID 1918983); note: nearly all actives have a fitted effect of over 35% in size
# Procedure, shortened: (§1)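 Plated at 500 cells per well, myeloma lines received MIPE 4.0 compounds by pin tool. Following 48 h culture at 37 °C, CellTiter-Glo luminescence gave viability relative to DMSO and media-only controls.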
# [2] = Quantitative High-Throughput drug screen in 47 multiple myeloma cell lines against the NCATS MIPE library collection: L363_DSMZ cell viability assay (AID 1918984); note: nearly all actives have a fitted effect of over 40% in size
# Procedure, shortened: as §1
# [3] = Quantitative High-Throughput drug screen in 47 multiple myeloma cell lines against the NCATS MIPE library collection: OCIMY7_PLB cell viability assay (AID 1918987); note: nearly all actives have a fitted effect of over 65% in size
# Procedure, shortened: as §1
# [4] = Quantitative High-Throughput drug screen in 47 multiple myeloma cell lines against the NCATS MIPE library collection: OCIMY5_PLB cell viability assay (AID 1918988); note: nearly all actives have a fitted effect of over 65% in size
# Procedure, shortened: as §1
# [5] = Quantitative High-Throughput drug screen in 47 multiple myeloma cell lines against the NCATS MIPE library collection: OPM1_PLB cell viability assay (AID 1918989); note: nearly all actives have a fitted effect of over 40% in size
# Procedure, shortened: as §1
# [6] = Quantitative High-Throughput drug screen in 47 multiple myeloma cell lines against the NCATS MIPE library collection: SKMM1_PLB cell viability assay (AID 1919863); conditions: SKMM1 myeloma viability, CellTiter-Glo ATP, 48 h; viability: stronger effect = lower value; note: nearly all actives have a fitted effect of over 35% in size
# Procedure, shortened: as §1
# [7] = Quantitative High-Throughput drug screen in 47 multiple myeloma cell lines against the NCATS MIPE library collection: U266_ATCC cell viability assay (AID 1919864); note: nearly all actives have a fitted effect of over 35% in size
# Procedure, shortened: as §1
# [8] = Quantitative High-Throughput drug screen in 47 multiple myeloma cell lines against the NCATS MIPE library collection: XG6_PLB cell viability assay (AID 1919865); note: nearly all actives have a fitted effect of over 40% in size
# Procedure, shortened: as §1
# [9] = Quantitative High-Throughput drug screen in 47 multiple myeloma cell lines against the NCATS MIPE library collection: VP6_DJ cell viability assay (AID 1919867); note: nearly all actives have a fitted effect of over 40% in size
# Procedure, shortened: as §1
# [10] = Quantitative High-Throughput drug screen in 47 multiple myeloma cell lines against the NCATS MIPE library collection: UTMC2_PLB cell viability assay (AID 1919868); conditions: CellTiter-Glo ATP luminescence, 48 h; viability (% of DMSO control): at 45.8 µM (top of the series) unless noted; note: nearly all actives have a fitted effect of over 55% in size
# Procedure, shortened: as §1
# [11] = Quantitative High-Throughput drug screen in 47 multiple myeloma cell lines against the NCATS MIPE library collection: PE2_PLB cell viability assay (AID 1919869); note: nearly all actives have a fitted effect of over 35% in size
# Procedure, shortened: as §1
# [12] = Quantitative High-Throughput drug screen in 47 multiple myeloma cell lines against the NCATS MIPE library collection: PCM6_Riken cell viability assay (AID 1919870); note: nearly all actives have a fitted effect of over 30% in size
# Procedure, shortened: as §1
# [13] = Quantitative High-Throughput drug screen in 47 multiple myeloma cell lines against the NCATS MIPE library collection: RPMI8226_ATCC cell viability assay (AID 1919871); note: nearly all actives have a fitted effect of over 30% in size
# Procedure, shortened: as §1
# [14] = Quantitative High-Throughput drug screen in 47 multiple myeloma cell lines against the NCATS MIPE library collection: OPM2_DSMZ cell viability assay (AID 1919872); note: nearly all actives have a fitted effect of over 30% in size
# Procedure, shortened: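 CellTiter-Glo luminescence (ATP) after 48 h compound exposure, 37C/5% CO2; 500 cells/well; MIPE 4.0 approved/investigational drugs pinned in; DMSO = 100%, media only = 0% viability.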
# [15] = Quantitative High-Throughput drug screen in 47 multiple myeloma cell lines against the NCATS MIPE library collection: KMS11_JCRBsus cell viability assay (AID 1919873); note: nearly all actives have a fitted effect of over 50% in size
# Procedure, shortened: as §1
# [16] = Quantitative High-Throughput drug screen in 47 multiple myeloma cell lines against the NCATS MIPE library collection: KMS28BM_JCRB cell viability assay (AID 1919874); note: nearly all actives have a fitted effect of over 35% in size
# Procedure, shortened: as §1
# [17] = qHTS drug screen for cell cycle checkpoint inhibitors in PARPi-resistant BRCA-mutant ovarian cancer cell lines. (AID 1963452; calls by dose curve); conditions: PEO1/OlaR viability, CellTiter-Glo luminescence, 96 h; for Z-AUC: stronger effect = lower value
# Procedure, shortened: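 PEO1, PEO4 and PEO1/OlaR ovarian cancer cells, 600 per well, exposed 96 h at 37C to a dilution series. Viability read by CellTiter-Glo luminescence, normalized to DMSO and empty wells; activity summarized as Z-AUC.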
# [18] = qHTS for identification of novel therapeutic agents for treatment of microphthalmiaassociated transcription factor (MiT) renal cell carcinoma (RCC) (AID 1963991; calls by dose curve;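 for z-score: curves scaled with 100% = DMSO viability and 0% = empty wells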); conditions: CellTiter-Glo, 48 h; for Potency: active = Z-AUC below -0.8 in all three lines; for z-score: stronger effect = lower value
# Procedure, shortened: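 UOK109/UOK124/UOK145 (TFE3 fusions, three partners); 500 cells/well; MIPE v4.0, 1912 cpds, 11 conc.; 48 h, 37 C; CellTiter-Glo, 15 min RT; lum. Norm.: DMSO 100%, empty 0%.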
# [19] = Quantitative High-Throughput drug screen in 47 multiple myeloma cell lines against the NCATS MIPE library collection: KMS34_JCRB cell viability assay (AID 1918985); note: nearly all actives have a fitted effect of over 40% in size
# Procedure, shortened: as §1
# [20] = Quantitative High-Throughput drug screen in 47 multiple myeloma cell lines against the NCATS MIPE library collection: XG1_PLB cell viability assay (AID 1919866); note: nearly all actives have a fitted effect of over 35% in size
# Procedure, shortened: as §1
# [21] = measured here: PEO1 parental Z-AUC
# [22] = TFE3-RCC UOK109 viability, measured here: UOK109 Z-AUC
# [23] = TFE3-RCC viability, measured here: UOK124 Z-AUC
# [24] = TFE3-RCC viability, measured here: UOK145 Z-AUC
# Potency is the fitted concentration of half-maximal effect.
structure (smiles),measurement,setting,value
CC(C)C[C@H](NC(=O)CNC(=O)c1cc(Cl)ccc1Cl)B(O)O,Potency,[1],83.3 nM (active)
same,Potency,[2],132 nM (active)
same,Potency,[3],41.8 nM (active)
same,Potency,[4],37.2 nM (active)
same,Potency,[5],46.9 nM (active)
same,Potency,[6],296 nM (active)
same,Potency,[7],83.3 nM (active)
same,Potency,[8],37.2 nM (active)
same,Potency,[9],37.2 nM (active)
same,Potency,[10],418 nM (active)
same,Potency,[11],41.8 nM (active)
same,Potency,[12],66.2 nM (active)
same,Potency,[13],166 nM (active)
same,Potency,[14],132 nM (active)
same,Potency,[15],52.6 nM (active)
same,Potency,[16],66.2 nM (active)
same,Z-AUC,[17],-0.869 (inactive)
same,Z-AUC,[17]; [21],-1.48
same,Z-AUC,[17]; measured here: PEO4 Z-AUC,-1.83
same,Potency,[18]; TFE3-RCC UOK109 viability,372 nM (active)
same,z-score,[18]; [22],-1.3
same,z-score,[18]; [23],-1.47
same,z-score,[18]; [24],-2.81
COc1ccc(F)c(F)c1C(=O)c1cnc(NC2CCN(S(C)(=O)=O)CC2)nc1N,Potency,[1],2350 nM (active)
same,Potency,[2],1320 nM (active)
same,Potency,[19],1320 nM (active)
same,Potency,[4],1320 nM (active)
same,Potency,[5],1870 nM (active)
same,Potency,[7],2640 nM (active)
same,Potency,[8],1050 nM (active)
same,Potency,[20],1660 nM (active)
same,Potency,[9],935 nM (active)
same,Potency,[10],2350 nM (active)
same,Potency,[11],2090 nM (active)
same,Potency,[12],743 nM (active)
same,Potency,[15],1480 nM (active)
same,Potency,[16],3320 nM (active)
same,Potency,[17],871 nM (active)
same,Z-AUC,[17]; [21],-1.69
same,Z-AUC,[17]; measured here: PEO4 Z-AUC,-1.31
c1ccc2c(CCNc3ccc(Nc4ccncc4)cc3)c[nH]c2c1,Potency,[1],18700 nM (active)
same,Potency,[2],4690 nM (active)
same,Potency,[3],8330 nM (active)
same,Potency,[4],20900 nM (active)
same,Potency,[5],18700 nM (active)
same,Potency,[6],29600 nM (active)
same,Potency,[7],20900 nM (active)
same,Potency,[8],23500 nM (active)
same,Potency,[9],23500 nM (active)
same,Potency,[11],16600 nM (active)
same,Potency,[12],20900 nM (active)
same,Potency,[13],20900 nM (active)
same,Potency,[15],14800 nM (active)
same,Potency,[16],11800 nM (active)
same,Potency,[17],1230 nM (active)
same,Z-AUC,[17]; [21],-1.4
same,Z-AUC,[17]; measured here: PEO4 Z-AUC,-1.17
CC(C)c1noc(N2CCC(COc3ccc(-c4ccc(S(C)(=O)=O)cc4)nc3)CC2)n1,Potency,[1],16600 nM (active)
same,Potency,[2],inactive
same,Potency,[19],inactive
same,Potency,[5],inactive
same,Potency,[7],inactive
same,Potency,[8],3720 nM (active)
same,Potency,[20],2640 nM (active)
same,Potency,[9],7430 nM (active)
same,Potency,[11],inactive
same,Potency,[12],4690 nM (active)
same,Potency,[13],7430 nM (active)
same,Potency,[15],1180 nM (active)
same,Z-AUC,[17],-0.00574 (inactive)
same,Z-AUC,[17]; [21],-0.198
same,Z-AUC,[17]; measured here: PEO4 Z-AUC,1.01
same,z-score,[18]; [22],0.525
same,z-score,[18]; [23],0.308
same,z-score,[18]; [24],0.324
CC(C)Nc1cc(C(F)(F)F)cc2nc(NC(=O)c3cccnc3)nn12,Potency,[1],inactive
same,Potency,[2],inactive
same,Potency,[19],inactive
same,Potency,[4],8330 nM (active)
same,Potency,[5],inactive
same,Potency,[7],7430 nM (active)
same,Potency,[20],inactive
same,Potency,[12],inactive
same,Potency,[13],inactive
same,Potency,[15],inactive
same,Potency,[16],inactive
same,Z-AUC,[17],0.923 (inactive)
same,Z-AUC,[17]; [21],0.905
same,Z-AUC,[17]; measured here: PEO4 Z-AUC,1.12
OCCCNc1cc(-c2ccnc(Nc3cccc(Cl)c3)n2)ccn1,Potency,[1],148 nM (active)
same,Potency,[2],33.2 nM (active)
same,Potency,[19],132 nM (active)
same,Potency,[5],46.9 nM (active)
same,Potency,[6],148 nM (active)
same,Potency,[7],148 nM (active)
same,Potency,[8],33.2 nM (active)
same,Potency,[20],41.8 nM (active)
same,Potency,[9],23.5 nM (active)
same,Potency,[10],41.8 nM (active)
same,Potency,[11],37.2 nM (active)
same,Potency,[12],16.6 nM (active)
same,Potency,[13],187 nM (active)
same,Potency,[14],235 nM (active)
same,Potency,[15],52.6 nM (active)
same,Potency,[16],93.5 nM (active)
same,Z-AUC,[17],-1.99 (inactive)
same,Z-AUC,[17]; [21],-2.3
same,Z-AUC,[17]; measured here: PEO4 Z-AUC,-2.17
same,Potency,[18]; TFE3-RCC UOK109 viability,209 nM (active)
same,z-score,[18]; [22],-1.57
same,z-score,[18]; [23],-0.939
same,z-score,[18]; [24],-2.05
C[C@@H](Oc1cc(-n2cnc3ccc(CN4CCN(C)CC4)cc32)sc1C(N)=O)c1ccccc1C(F)(F)F,Potency,[1],93.5 nM (active)
same,Potency,[2],11.8 nM (active)
same,Potency,[19],41.8 nM (active)
same,Potency,[7],16600 nM (active)
same,Potency,[20],14.8 nM (active)
same,Potency,[9],18700 nM (active)
same,Potency,[12],13200 nM (active)
same,Potency,[14],59 nM (active)
same,Potency,[15],23.5 nM (active)
same,Z-AUC,[17],-0.926 (inactive)
same,Z-AUC,[17]; [21],-1.54
same,Z-AUC,[17]; measured here: PEO4 Z-AUC,-1.51
same,Potency,[18]; TFE3-RCC UOK109 viability,6620 nM (active)
same,z-score,[18]; [22],-0.886
same,z-score,[18]; [23],-1.58
same,z-score,[18]; [24],-1.64
CCOc1ccccc1OCCNC(C)Cc1ccc(OC)c(S(N)(=O)=O)c1 (centres undefined),Potency,[1],inactive
same,Potency,[2],inactive
same,Potency,[19],inactive
same,Potency,[4],inactive
same,Potency,[5],inactive
same,Potency,[7],inactive
same,Potency,[8],inactive
same,Potency,[20],inactive
same,Potency,[9],inactive
same,Potency,[10],inactive
same,Potency,[11],inactive
same,Potency,[12],inactive
same,Potency,[13],inactive
same,Potency,[15],inactive
same,z-score,[18]; [22],-0.0547
same,z-score,[18]; [23],0.341
same,z-score,[18]; [24],2.03
Cc1cc(C(=O)N2CCN(c3cccc(Cl)c3)CC2)n(-c2ccccc2)n1,Potency,[1],1870 nM (active)
same,Potency,[2],132 nM (active)
same,Potency,[3],59 nM (active)
same,Potency,[4],187 nM (active)
same,Potency,[5],5260 nM (active)
same,Potency,[6],296 nM (active)
same,Potency,[7],20900 nM (active)
same,Potency,[8],118 nM (active)
same,Potency,[20],93.5 nM (active)
same,Potency,[9],1320 nM (active)
same,Potency,[10],833 nM (active)
same,Potency,[11],3720 nM (active)
same,Potency,[12],9350 nM (active)
same,Potency,[13],5900 nM (active)
same,Potency,[14],5900 nM (active)
same,Potency,[15],148 nM (active)
same,Z-AUC,[17],-1.51 (inactive)
same,Z-AUC,[17]; [21],-1.82
same,Z-AUC,[17]; measured here: PEO4 Z-AUC,-1.79
